# Data from PubChem BioAssay (NCI).
# Compounds without any hit were thinned out: in the full panel of roughly 83,000, 20% have a hit.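 Interpretation: 100, growth as untreated; towards 0, rising growth inhibition; 0, no net growth; 0 to -100, cell death. Compounds scoring below 10 were considered active.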 Active and inactive are the calls of the source.
# Tested on: EKVX NSCLC
# Experiment: NCI-60 one-dose screen, 48 h (100 = growth as untreated, 0 = no growth, -100 = all killed)
# Details: 10 µM unless noted
# Description: Growth inhibition of the EKVX human Non-Small Cell Lung tumor cell line is measured as a screen for anti-cancer activity. Cells are grown in 96 well plates and exposed to the test compound for 48 hours. Compounds are tested at a single concentration, which is 10^-5 M for most compounds. The reported endpoint is percent growth (GI% or GIPRCNT), where numbers from 0 - 100% represent growth inhibition, and numbers from -100% - 0 represent cell death. For example, a value of 40 represents 60% growth inhibition. A value of 0 means no net growth occurred over the course of the experiment. A value of -40 indicates 40% of cells at the beginning of the experiment died by the end of the experiment. A value of -100 means all cells are dead at the end of the experiment.
# NCI-60 Human Tumor Cell Lines Screen was performed using the standard one-dose NCI protocol, which is described in more detail at https://dtp.cancer.gov/discovery_development/nci-60/default.htm.
# Compounds with GIPRCNT values below 10 were considered active. Activity score was based on GIPRCNT using the following formula: […]
# Score is 0 for GIPRCNT values of 100 or above, 50 for GIPRCNT values of 0, and 100 for GIPRCNT values of -100.
row,SMILES,growth
1,COc1cc(Oc2cc(-c3cccnc3)ccc2NC(=O)Nc2ccc(F)cc2F)cc(OC)c1OC,90.4% (inactive)
2,CC(C)C(=O)Cc1cnccn1,99.4% (inactive)
3,Nc1nc2ncc(CCNc3ccc(C(=O)NC(CCC(=O)O)C(=O)O)cc3)nc2c(=O)[nH]1 (stereo not given),119% (inactive)
4,CC(=O)O[C@H]1C(=O)[C@@]2(C)C([C@H](OC(=O)c3ccccc3)[C@]3(O)C[C@H](OC(=O)[C@H](O)[C@@H](NC(=O)c4ccccc4)c4ccccc4)C(C)=C1C3(C)C)[C@]1(OC(C)=O)CO[C@@H]1C[C@@H]2O (stereo not given in full),48.3% (inactive)
5,COc1ccc(OC)c(NC(=O)c2cc3oc4ccccc4c3cc2O)c1,75.9% (inactive)
6,COc1ccc(C2=NN(C(=O)c3cc(OC)c(OC)c(OC)c3)C(c3ccc(C#N)cc3)C2)cc1OC (stereo not given),33.4% (inactive)
7,O=C1NC(=O)/C(=C\c2ccccc2)C2=C1CCCC2,95% (inactive)
8,O=NC1CC=CCC1c1ccccc1 (stereo not given),101% (inactive)
9,CCCCCCCCCCCCCCCCN=C(CC(=O)O)C(=O)O,113% (inactive)
10,COc1cc2cn3c4ccc(O)cc4nc(N)c3c2cc1OC,48.7% (inactive)
11,O=C(/C=C/c1cccnc1)NCCCCC1CCCN(C(=O)c2ccccc2)C1 (stereo not given),106% (inactive)
12,COC(=O)C[C@@H]1CC=CC(=O)/C1=C(O)/C=C/c1ccccc1,-30.8% (active)
13,NC(=Nc1ccccc1)SCCCCSC(N)=Nc1ccccc1,80.4% (inactive)
14,COc1ccc2c(c1)C(=O)c1c-2c(OCCN(C)C)nc2cc(OC)ccc12,20.6% (inactive)
15,C=Cc1nn2c(CCC(=O)c3nc4ccccc4[nH]3)nnc2s1,106% (inactive)
16,C[C@]12C[C@H](O)[C@H]3[C@@H](CCC4=CC(=O)CC[C@@]43C)[C@@H]1CC[C@@H]2C(=O)CO,80.7% (inactive)
17,Cc1cc(C(=O)O)c(C)cc1C(=O)O,122% (inactive)
18,Nc1nc(SCc2ccccc2Cl)c(-c2ccccc2)c(SCc2ccccc2Cl)n1,97.3% (inactive)
19,Cn1cc(-c2csc(-c3cn(C)c4ncccc34)n2)c2cc(F)cnc21,77.7% (inactive)
20,N#CCNc1ccccc1N,89.6% (inactive)

row,SMILES,growth
1,COc1ccc(-c2cn(-c3ccccc3)c(-c3ccccc3)n2)cc1OC,84.9% (inactive)
2,CCOc1cc(-c2ccc[nH]2)[nH]c1/C=C1\N=C(C)C(C(=O)OC)=C1C,-50.3% (active)
3,COc1ccc2nc(NC(=O)c3cc(-c4ccc(F)cc4)n4nc(-c5ccccc5)cc4n3)sc2c1,79.5% (inactive)
4,CC/C(=C\c1ccc(N(C)C)cc1)c1ccncc1,63.5% (inactive)
5,Clc1ccc2c(Nc3ccc4oc(NCCN5CCCC5)nc4c3)ccnc2c1,104% (inactive)
6,C[C@@H]1CC[C@H]2[C@@H](C)C(O)O[C@@H]3O[C@]4(C)CC[C@@H]1[C@]32OO4 (stereo not given in full),29.9% (inactive)
7,O=C(Nc1ccc(Cl)cc1)c1cc2c(cc1O)[nH]c1ccccc12,10.8% (inactive)
8,COc1ccc(/C=C2\COc3ccc(O)c(O)c3C2=O)cc1OC,42.2% (inactive)
9,OCCOc1c(Cl)cc(Cl)cc1Cl,106% (inactive)
10,C=C(C)[C@H]1CC/C(C)=C/CC[C@]2(C)O[C@H]2CC/C(C=O)=C\C1O (stereo not given in full),103% (inactive)
11,CCN(CC)c1ccc(CN(CC(=O)c2ccc(Cl)c(Cl)c2)Cc2ccccc2)cc1,108% (inactive)
12,O=C(Nc1ccncc1)C(=O)c1cn(S(=O)(=O)c2cccc(F)c2)c2ccccc12,35.4% (inactive)
13,CN(C)c1ccc(/C=C(\C#N)c2nc3ccccc3c(=O)[nH]2)cc1,92% (inactive)
14,COc1cc(/C=C2\COc3ccc(O)c(O)c3C2=O)cc(OC)c1,56.4% (inactive)
15,ClC1C2CC(c3ccccc32)C1Cl (stereo not given),123% (inactive)
16,O=[P@@]1(c2ccccc2)O[C@H](COCc2ccccc2)[C@@H](OCc2ccccc2)[C@H](OCc2ccccc2)[C@H]1NCc1ccccc1,17.6% (inactive)
17,O=C(Nc1cccc([N+](=O)[O-])c1)c1cccc(C(=O)Nc2cccc([N+](=O)[O-])c2)c1,84.3% (inactive)
18,COc1ccc2c(c1)nc(N)c1c3cc(OC)c(OC)cc3cn21,73.1% (inactive)
19,COc1cc(C2CC(c3ccc(C)cc3)=NN2C(C)=O)ccc1Oc1ccnc2cc(Cl)ccc12 (stereo not given),63.3% (inactive)
20,Cc1ccc(C=C2C(Cl)=C(Cl)C(Cl)=C2Cl)cc1,-10.6% (active)
